Source: publication PMC13083723 (Patterns, 2026)
Among all 5,400 compounds or so, about 190 (3.5%) showed an effect of 50% or more. The full list was thinned out, with strong results kept by preference.

System: Vero-E6
Test: primary screen, phospholipidosis by LipidTOX staining; higher = more effect of the substance
Settings: 10 µM
Procedure, shortened: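 Single-concentration screen at 10 μM, with DMSO 0.1 v/v % and amiodarone 10 μM as controls. Read-out is LipidTOX Red phospholipid staining, which tolerates aldehyde fixation, in Vero-E6 cells.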

SMILES | result_ITMP
C[C@H](N)C(=O)N[C@@]1(C(=O)O)C[C@@H](Sc2nnc[nH]2)[C@H]2[C@H](C(=O)O)[C@H]21 | -1.74%
CCCC(CCC)C(=O)[O-] | -5.85%
CC(=O)c1ccc2c(c1)N(CCCN1CCC(CCO)CC1)c1ccccc1S2 | 50.4%
O=c1c(-c2ccc(O)cc2)coc2c(O[C@@H]3O[C@H](CO)[C@@H](O)[C@H](O)[C@H]3O)c(O)ccc12 | -5.15%
CC(N)Cc1c[nH]c2ccc(OCc3cccs3)cc12 (stereo not drawn) | 55.2%
CC1=C(/C=C/C(C)=C/C=C/C(C)=C/C(=O)O)C(C)(C)CCC1 [R4A_0003961_001 / SPE_K71879491] | 4.7%
C[C@H](Nc1ncnc2[nH]cnc12)c1cc2ccc(F)cc2nc1-c1ccccn1 [R4A_0002240_001 / SPE_A58947127] | 4.77%
COc1ccc(F)c(F)c1C(=O)c1cnc(NC2CCN(S(C)(=O)=O)CC2)nc1N | 16.3%
Cc1ccc(C(=O)Nc2ccc(CN3CCN(C)CC3)c(C(F)(F)F)c2)cc1C#Cc1cnc2[nH]ncc2c1 | 6.57%
Nc1ncnc2c1c(-c1cccc(OCc3ccccc3)c1)cn2C1CC(CN2CCCC2)C1 (stereo in doubt) | 41.5%
CC(C)NC[C@@H](O)COc1cccc2ccccc12 [R4A_0000150_002 / SPE_K13994703] | 20.2%
Cc1nnc(SCC2=C(C(=O)[O-])N3C(=O)[C@@H](NC(=O)Cn4cnnn4)[C@H]3SC2)s1 | -0.51%
CNCCCN1c2ccccc2CCc2ccccc21 | 36.6%
CCOc1cc(C(C)(C)C)ccc1C1=N[C@@](C)(c2ccc(Cl)cc2)[C@@](C)(c2ccc(Cl)cc2)N1C(=O)N1CCN(CCCS(C)(=O)=O)CC1 | 106%
CCN1CCC(n2cc(CNc3cc(Cl)c4ncc(C#N)c(Nc5ccc(F)c(Cl)c5)c4c3)nn2)CC1 | 9.34%
N=C(N)SCCc1ccc(OCc2ccc([N+](=O)[O-])cc2)cc1 | 70%
C=CCN1CCC23c4c5ccc(O)c4O[C@H]2C(=O)CC[C@@]3(O)[C@H]1C5 | -3.91%
C[C@]12CC[C@H](O)C[C@H]1CC[C@@H]1[C@@H]2CC[C@]2(C)[C@@](O)(c3ccoc3)CC[C@]12O | -7.29%
CN1CCCC(n2nc(Cc3ccc(Cl)cc3)c3ccccc3c2=O)CC1 (stereo not drawn) | 57.2%
COc1ccc(NC(=O)c2ccc(-c3ccc(-c4noc(C)n4)cc3C)cc2)cc1N1CCN(C)CC1 | 142%
CCC(=O)Nc1cccc(Oc2nc(Nc3ccc(N4CCN(C)CC4)cc3OC)ncc2Cl)c1 | -5.58%
COc1cc2ncnc(Nc3cccc(Cl)c3F)c2cc1OC(=O)N1CCN(C)C[C@H]1C | 10.7%
c1ccc2c(c1)Sc1ccccc1N2CC1CN2CCC1CC2 (stereo not drawn) | 71.6%
CN(C)[C@@H](CCOc1cccc2ccccc12)c1ccccc1 | 43.4%
CN1CCCC(CC2c3ccccc3Sc3ccccc32)C1 (stereo not drawn) | 74.2%
NC(=O)C1=CN([C@@H]2O[C@H](COP(=O)([O-])OP(=O)([O-])OC[C@H]3O[C@@H](n4cnc5c(N)ncnc54)[C@H](O)[C@@H]3O)[C@@H](O)[C@H]2O)C=CC1 | -10.8%

SMILES | result_ITMP
CO/N=C(/C(=O)N[C@@H]1C(=O)N2C(C(=O)[O-])=C(CSc3nc(=O)c([O-])nn3C)CS[C@H]12)c1csc(N)n1 | -8.18%
CCCC(=O)Nc1ncnc2c1ncn2C1O[C@@H]2COP(=O)([O-])O[C@H]2[C@H]1OC(=O)CCC (stereo partly drawn) | -5.79%
CCCC[C@H](NC(C)=O)C(=O)N[C@H]1CC(=O)NCCCC[C@@H](C(=O)O)NC(=O)[C@H](Cc2c[nH]c3ccccc23)NC(=O)[C@H](CCCNC(=N)N)NC(=O)[C@@H](Cc2ccccc2)NC(=O)[C@H](Cc2cnc[nH]2)NC1=O | -3.41%
COc1ccc(CCNCC(O)COc2cccc(C)c2)cc1OC (stereo not drawn) | 34.1%
Cc1ccc(Oc2ccccc2-c2csc(NC3=NCCCN3)n2)c(C)c1 | 6.61%
O=c1ccn([C@@H]2O[C@H](COP(=O)([O-])OP(=O)([O-])OP(=O)([O-])O)C(O)C2O)c(=O)[nH]1 (stereo partly drawn) | 0.02%
O=S(=O)(OC[C@H]1O[C@@](COS(=O)(=O)[O][Al]([OH])[OH])(O[C@H]2O[C@H](COS(=O)(=O)[O][Al]([OH])[OH])[C@@H](OS(=O)(=O)[O][Al]([OH])[OH])[C@H](OS(=O)(=O)[O][Al]([OH])[OH])[C@H]2OS(=O)(=O)[O][Al]([OH])[OH])[C@@H](OS(=O)(=O)[O][Al]([OH])[OH])[C@@H]1OS(=O)(=O)[O][Al]([OH])[OH])[O][Al]([OH])[OH] | 6.9%
CN/C(=N\C#N)NCCSCc1csc(N=C(N)N)n1 | 2.7%
Cc1cc(CN2CCN(c3c(Br)cnc4[nH]c(-c5ccc(N6CCN(C)CC6)cc5)nc34)CC2)no1 | -0.42%
N=C1NCCN1CC(=O)O | 1.96%
OC[C@@H](O)[C@@H](O)[C@@H](O)CO | -6.6%
CC1(C)S[C@@H]2[C@H](NC(=O)Cc3ccccc3)C(=O)N2[C@H]1C(=O)[O-] | -4.24%
COc1cc(C(=O)NCC2(N(C)C)CCCC2)cc(OC)c1OCc1ccccc1 | 25.4%
C[C@]12C=CC(=O)C=C1CCC1C2[C@@H](O)C[C@@]2(C)C1CC[C@]2(O)C(=O)COC(=O)CCC(=O)O (stereo partly drawn) | -5.57%
Cc1c(Cl)cccc1S(=O)(=O)Nc1nc(NCCc2ccccc2)nc2c1CN(Cc1ccccc1)CC2 | -0.11%
CC(C)(O)c1ccccc1CC[C@@H](SCC1(CC(=O)[O-])CC1)c1cccc(/C=C/c2ccc3ccc(Cl)cc3n2)c1 | 3.69%
Cc1cccn2c(=O)c(/C=C(\C#N)c3nc4ccccc4s3)c(Oc3ccc(F)cc3)nc12 | -3.48%
O=C(Nc1ncc(SCCN2CCCC2)s1)[C@]1(c2ccc(S(=O)(=O)C3CC3)cc2)C[C@H]1C1CCCCC1 | 55.8%
CC(=O)c1ccc2c(c1)N(CCCN(C)C)c1ccccc1S2 | 42.6%
NC[C@H]1O[C@H](O[C@H]2[C@H](O[C@@H]3O[C@H](CO)[C@@H](O)[C@H]3O)[C@@H](O)[C@H](N)C[C@@H]2N)[C@H](N)[C@@H](O)[C@@H]1O | -1.8%
Cc1ccccc1N(C)C(=O)c1ccc(S(=O)c2nccs2)c([N+](=O)[O-])c1 (stereo not drawn) | 70.1%
O=C(O)CCCCN(CCc1ccccc1OCc1ccc(CCc2ccccc2)cc1)Cc1ccc(C(=O)O)cc1 | 0.2%
COc1cc(C(=O)OCCCN2CCCN(CCCOC(=O)c3cc(OC)c(OC)c(OC)c3)CC2)cc(OC)c1OC | 58.7%
N#Cc1cc(CN2CCC(Nc3ncnc4sc(Cl)cc34)CC2)ccc1F | 18.7%
CCc1cccc(CC)c1NC(=O)N1Cc2[nH]nc(NC(=O)c3ccc(N4CCN(C)CC4)cc3)c2C1 | 3.48%
O=C(c1ccc(OCCN2CCCCC2)cc1)c1c(-c2ccc(O)cc2)sc2cc(O)ccc12 | 74.6%

SMILES | result_ITMP
CN1c2c(nc(N)[nH]c2=O)NC[C@@H]1CNc1ccc(C(=O)N[C@@H](CCC(=O)[O-])C(=O)[O-])cc1 | -7.73%
O=[N+]([O-])O[C@@H]1CO[C@H]2[C@@H]1OC[C@@H]2O | -9.17%
C[C@]12C=CC(=O)N[C@@H]1CC[C@@H]1[C@@H]2CC[C@]2(C)[C@@H](C(=O)Nc3cc(C(F)(F)F)ccc3C(F)(F)F)CC[C@@H]12 | -3.63%
Nc1nc(=O)c2c(CCc3ccc(C(=O)N[C@@H](CCC(=O)[O-])C(=O)[O-])cc3)c[nH]c2[nH]1 | -3.84%
COC1CCN(C(=O)c2cc(Cc3n[nH]c(=O)c4ccccc34)ccc2F)CC1 | 2.83%
CO/N=C(\C(=O)N[C@@H]1C(=O)N2C(C(=O)[O-])=C(COC(C)=O)CS[C@H]12)c1csc(N)n1 | -7.3%
COc1ccc(Cc2nc(=O)c3c(C)nc([C@@H](CCCc4ccccc4)[C@@H](C)O)n3[nH]2)cc1OC | 0.34%
CCCCOc1cc(C(=O)OCCN(CC)CC)ccc1N | 18.9%
O=c1ccc2[nH]cc(C3=CCNCC3)c2[nH]1 | -1.73%
O=S(=O)(c1cccc2cnccc12)N1CCNCC1 | 0.47%
CC(C)(C)C(=O)OCOC(=O)C1N2C(=O)CC2S(=O)(=O)C1(C)C (stereo not drawn) | 3.85%
CCN(CC)C(=S)[S-] | -6.15%
NCCC(Oc1ccc(C(F)(F)F)cc1)c1ccccc1 (stereo not drawn) | 62.2%
CN(CCCN1c2ccccc2CCc2ccccc21)CC(=O)c1ccc(Cl)cc1 | 13.8%
C[C@@H]1CN(Cc2ccc(F)cc2)[C@@H](C)CN1C(=O)c1cc2c(C(=O)C(=O)N(C)C)cn(C)c2cc1Cl | -5.07%
Fc1ccc(C(OCCN2CCN(CCCc3ccccc3)CC2)c2ccc(F)cc2)cc1 | 24.8%
O=C1Nc2ccc(Cl)c3c2C1(CCCCN1CC=C(c2ccc(Cl)cc2)CC1)CCC3 (stereo not drawn) | 70.2%
COc1ccc(Cl)c(Nc2ncnc3cc(OCC4CCN(C)CC4)c(OC)cc23)c1 | 9.6%
CC[C@H](/C=C/[C@@H](C)[C@H]1CC[C@H]2[C@@H]3CC=C4C[C@@H](O)CC[C@]4(C)[C@H]3CC[C@]12C)C(C)C | -2.7%
O=C(CN1CCN(Cc2ccc3c(c2)OCO3)CC1)N1c2ccccc2Sc2ccccc21 | 15.4%
COC(=O)C1=C(C)NC(C)=C(C(=O)OCCN2CCN(C(c3ccccc3)c3ccccc3)CC2)C1c1cccc([N+](=O)[O-])c1 (stereo not drawn) | 11.6%
O=C([O-])[C@H](CC(=O)N1C[C@H]2CCCC[C@H]2C1)Cc1ccccc1 | -4.71%
O=C(NOCC1CC1)c1ccc(F)c(F)c1Nc1ccc(I)cc1Cl | 1.02%
CC(CN(C)C)CN1c2ccccc2CCc2ccccc21 (stereo not drawn) | 34.6%
CCCCC(CC)CCC(CC(C)C)OS(=O)(=O)[O-] (stereo not drawn) | -1.42%
CCc1oc2ccccc2c1C(=O)c1cc(Br)c(O)c(Br)c1 | 0.74%
